Most compounds without a hit are left out; they make up all but 4.6% or so of the library.
HIF-2a block: inhibitors of HIF-2a; inhibition, % at 18.8 µM; hit rate 0.72% among 360,000; 786-0 RCC cells HIF-2a reporter, luciferase luminescence, overnight;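 active means inhibition of the luminescence signal of 40% or more relative to plate controls, in a single-dose primary screen at 18.75 µM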
KKLEB tox: CF airway cell cytotoxicity counter-screen. KKLEB CF airway cells viability, ATPlite luminescence, overnight; active compounds read low; cells stimulated with P. aeruginosa culture filtrate. activity change (cytotoxicity), % at 5 µM. hit rate 0.36% among 360,000;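 active means corrected activity change at or below -50% at 5 µM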
CF NFkB inh: inhibitors of cystic fibrosis induced NF-kB. KKLEB NF-kB-GFP reporter, PAF-induced, GFP fluorescence overnight. inhibition, % at 5 µM. hit rate 0.86% among 360,000. AID 588850;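 active means at least 50% inhibition at 5 µM, scaled per plate between neutral and stimulator controls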;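 further: PAF is a Pseudomonas aeruginosa culture filtrate used as stimulus; plate controls were PAF-stimulated DMSO wells for no effect and unstimulated DMSO wells for full effect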
Mdm2 MdmX PPI: inhibitors of human Mdm2/MdmX interaction | SaOS-2 split-luciferase Mdm2/MdmX complementation, luminescence | inhibition, % at 8 µM | hit rate 3% among 330,000;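 active means inhibition of at least 50% at 8 µM in the primary screen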
ABHD5-PLIN5 inh: blocks binding of human ABHD5 to perilipin-5; inhibition, % at 4 µM; hit rate 0.78% among 360,000; Split G. princeps luciferase complementation, luminescence, 4 h; Q00G26+Q8WTS1;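 active means inhibition above the mean inhibition across every tested compound plus 3 SD, cut at about 22% in these data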;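 further: 0% = DMSO only wells and the 100% control is not disclosed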
Target sequence (Q00G26 whole entry, looked up): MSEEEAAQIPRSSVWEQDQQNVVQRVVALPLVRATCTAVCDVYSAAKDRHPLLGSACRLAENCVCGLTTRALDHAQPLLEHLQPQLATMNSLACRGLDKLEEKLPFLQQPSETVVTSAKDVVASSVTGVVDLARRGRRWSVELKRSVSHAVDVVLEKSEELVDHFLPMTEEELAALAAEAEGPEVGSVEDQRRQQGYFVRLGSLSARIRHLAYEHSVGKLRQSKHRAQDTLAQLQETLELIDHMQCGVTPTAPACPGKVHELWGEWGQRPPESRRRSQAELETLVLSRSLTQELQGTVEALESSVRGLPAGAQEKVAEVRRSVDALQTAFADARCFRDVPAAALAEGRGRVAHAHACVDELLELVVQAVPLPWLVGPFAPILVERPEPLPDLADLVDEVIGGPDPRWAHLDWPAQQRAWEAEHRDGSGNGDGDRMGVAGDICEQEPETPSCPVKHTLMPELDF
Target sequence (Q8WTS1 whole entry, looked up): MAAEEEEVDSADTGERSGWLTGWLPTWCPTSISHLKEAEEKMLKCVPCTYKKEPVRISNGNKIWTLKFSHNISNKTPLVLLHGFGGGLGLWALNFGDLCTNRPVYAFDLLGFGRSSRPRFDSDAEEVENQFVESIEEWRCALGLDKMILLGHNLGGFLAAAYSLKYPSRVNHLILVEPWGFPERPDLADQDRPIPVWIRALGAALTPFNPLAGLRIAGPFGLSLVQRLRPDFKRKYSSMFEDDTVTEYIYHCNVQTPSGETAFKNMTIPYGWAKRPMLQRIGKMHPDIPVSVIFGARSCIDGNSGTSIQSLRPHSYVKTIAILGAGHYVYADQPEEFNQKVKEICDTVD
Peg3 promoter: inhibitors of Peg3 promoter; HeLa PEG-Prom luciferase reporter, luminescence, overnight; inhibition, % at 20 µM; hit rate 1.7% among 360,000; AID 588405;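 active means inhibition of at least 50% at 20 µM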
Numbers without * were called inactive; / = not tested or not shown.

SMILES	HIF-2a block	KKLEB tox	CF NFkB inh	Mdm2 MdmX PPI	ABHD5-PLIN5 inh	Peg3 promoter
CCCc1nc2ccccc2c(C(=O)OCC(=O)Nc2cccc(S(=O)(=O)N3CCOCC3)c2)c1CC	9.6	1.6	6.6	39.7	-3.2	53.0*
CCOC(=O)c1c2c(n(-c3ccc(OC)cc3)c1C)C(=O)C(=O)c1ccccc1-2	82.5*	-90.8*	82.2*	/	-55.9	102.4*
COc1ccc(NC(=O)CN2C(=O)CSC(C)C2=O)cc1 (stereo not drawn)	15.7	3.8	3.7	9.9	3.3	54.8*
CCOC(=O)c1sc(NC(=O)CCN2CCN(C)CC2)c(C(=O)OCC)c1C	-16.6	-2.6	-28.0	38.0	8.4	83.6*
CC(=O)c1ccc(OCc2cc(C(=O)NC(C)CCn3cccn3)no2)cc1 (stereo not drawn)	-224.1	-12.0	8.1	-47.2	-4.5	-250.0
CCOC(=O)N1CCN(C2=C(NS(=O)(=O)c3ccc(Br)cc3)C(=O)c3ccccc3C2=O)CC1	2.3	12.0	58.5*	/	-22.0	17.1
CC(C)(C)OC(=O)[C@H](Cc1ccccc1)NC(=O)c1nc[nH]c1C(=O)N[C@@H](CCCCN)C(=O)OC(C)(C)C	5.0	-7.6	19.7	24.1	4.7	102.6*
CCN(CC(=O)Nc1ccc(NC(C)=O)cc1)C(=O)/C=C/c1ccc(C)o1	12.9	-3.0	2.6	14.7	8.2	-7.2
FC(F)(F)C1=Nc2cccc3cccc(c23)N1	-4.8	-6.7	-15.8	13.0	-3.1	111.0*
CC1CCCC=CC2CC(OC(=O)CN(C)C)CC2C(O)C=CC(=O)O1 (stereo not drawn)	36.7	-41.3	71.3*	/	1.9	55.5*
COc1ccccc1N1CCN(C(=O)Cn2ncc3c([nH]c4ccccc43)c2=O)CC1	14.2	-3.3	2.2	30.2	-6.3	6.8
O=C(O)C(Oc1ccc(Cl)cc1)c1ccc(Cl)cc1 (stereo not drawn)	6.1	-0.1	11.9	/	-1.6	16.0
C[C@H]1CCC/C=C/[C@@H]2C[C@H](O)C[C@H]2[C@H](O)[C@H](S(=O)c2ccc(O)cc2)CC(=O)O1 (stereo partly drawn)	28.9	-43.6	65.6*	/	-47.1	52.3*
CCc1ccc(CN(C)C(=O)CCc2nc3ccccc3n(-c3ccc(OC)cc3)c2=O)cc1	16.5	-8.3	24.3	28.5	1.0	57.0*
COc1ccccc1CNc1nc(NCc2cccc(OC)c2OC)c2sccc2n1	19.5	-11.5	13.2	/	15.7	54.2*
Cc1ccc(NC(=O)Nc2cccn(Cc3c(F)cccc3Cl)c2=O)cc1	-172.3	-7.5	17.9	5.3	-4.8	-139.8
CN(C)Cc1ccccc1C(O)(c1ccccc1)c1ccccc1	9.3	-10.9	3.4	14.4	7.6	-11.8
CCCc1nnn(S(=O)(=O)c2ccc([N+](=O)[O-])cc2)c1CCC	-6.1	7.9	3.9	/	-13.8	7.9
O=C(N/C(=C/c1cccnc1)C(=O)N1CCOCC1)c1ccccc1Br	16.2	-5.0	-2.0	-21.3	3.3	19.2
Cc1[nH]c(=O)c(C#N)cc1-c1csc(-c2ccccc2)n1	18.3	3.6	-28.2	41.1	-7.7	59.8*
CCC(=O)Nc1sc(Cc2ccc3c(c2)OCO3)c(C)c1C(N)=O	20.7	-6.1	10.9	4.4	2.0	14.7
COc1cccc(/C=C/C(=O)OCC(=O)c2ccc3c(c2)NC(=O)CO3)c1	10.4	15.0	-2.3	22.7	-5.3	34.3
NC(C(=O)O)C1CC(Cl)=NO1 (stereo not drawn)	/	/	/	15.9	/	/
Cc1ccc(NC(=O)CCc2c(C)nn(-c3ccc(N4CCCCC4)nn3)c2C)cc1	-236.6	1.0	-9.9	-17.8	0.4	77.3*
CC(C)(C)NC(=O)C(c1ccc(-c2ccccc2)cc1)n1c(=O)c(-c2ccccc2)nc2ccccc21 (stereo not drawn)	-33.1	/	/	/	-1.4	/
SMILES	HIF-2a block	KKLEB tox	CF NFkB inh	Mdm2 MdmX PPI	ABHD5-PLIN5 inh	Peg3 promoter
CC(=O)c1cccc(OCC(O)CNCCc2ccc(Cl)cc2)c1 (stereo not drawn)	11.9	-3.4	-17.5	-32.1	-1.2	-9.8
O=C(CC(C(=O)O)c1ccc(F)cc1)c1ccc(Cl)cc1 (stereo not drawn)	27.9	-2.0	2.9	-8.2	4.3	8.6
O=[N+]([O-])c1ccc(/C=N/Nc2ncccc2[N+](=O)[O-])s1	-65.5	-1.1	-5.4	4.6	0.0	-59.7
Cc1cc2ccccn2c1C(C[N+](=O)[O-])c1ccc(N(C)C)cc1 (stereo not drawn)	-16.6	10.3	-23.0	35.2	23.1*	-2.2
CCOc1ccc(N(C(=O)c2ccc(S(=O)(=O)N3CCCC3)cc2)C2C=CS(=O)(=O)C2)cc1 (stereo not drawn)	7.5	-11.6	-4.6	8.0	4.1	8.1
O=C(CSc1n[nH]c(=O)n1C1CC1)Nc1ccccc1	3.0	20.4	-3.3	11.6	-4.6	4.5
CC(Sc1n[nH]c(N)n1)C(=O)C12CC3CC(CC(C3)C1)C2 (stereo not drawn)	7.2	4.2	-1.3	0.3	-4.4	-11.1
O=C(Nc1nc(-c2cccs2)cs1)c1ccc([N+](=O)[O-])o1	-10.4	-12.8	75.5*	34.8	0.6	-20.5
CCN1C(=O)/C(=C/N(C)C)c2ccccc21	15.4	-2.9	4.0	12.7	0.9	57.4*
COC(=O)c1ccc(COc2ccccc2/C=C(\C#N)C(=O)Nc2c(C)cc(C)cc2C)cc1	2.1	-19.9	22.6	49.0	8.1	75.0*
Cc1ccc(C(=O)Nc2nc(C(N)Cc3ccc(C(F)(F)F)cc3)cs2)cc1 (stereo not drawn)	9.2	-7.7	12.1	/	-15.6	96.2*
COc1ccc(-c2cc3c(nn2)-c2ccccc2C3=O)cc1	13.8	-50.1*	-27.7	-65.3	-3.7	80.5*
COc1cc(C=C2Cc3ccccc3C2=O)cc(OC)c1OC	-28.0	-11.9	-21.7	/	22.3*	-9.7
CC1=NNC(=O)/C1=C\c1cn(-c2ccccc2)nc1-c1ccc(F)cc1	94.0*	-83.4*	90.9*	/	5.6	111.5*
CCN(CC)c1ncnc2c1ncn2[C@H]1CN(Cc2ccccc2)C[C@@H](COC(C)=O)O1	14.4	-5.0	-15.8	/	-7.3	7.2
CC1CNC(=S)N(c2ccccc2)C1=O (stereo not drawn)	5.8	-1.4	-12.3	/	-1.4	62.3*
CC(C)C(NC(=O)c1ccccc1)c1nnc(SCC(=O)NC2CCCC2)n1C (stereo not drawn)	-0.4	8.5	-7.8	-38.6	2.8	-4.6
COc1ccc(NC(=O)Nc2nc(C(N)Cc3ccc(C(F)(F)F)cc3)cs2)cc1 (stereo not drawn)	1.8	-16.8	27.6	/	-6.4	97.6*

Compound activity deposited in PubChem BioAssay by several laboratories.
